Data on 19 compounds can be found in PubChem BioAssay (NCATS).

Records with an inconclusive call do not appear. Active and inactive are the calls of the source. The call rests on the fitted dose curve; in most records, active means well fitted cell-killing curve with a large enough effect; inconclusive means small, poorly fitted or top-dose-only effect, or effect the other way; inactive means flat fitted curve, though single readings scatter.
On the % scale 0 is the no-effect control and ±100 the full control effect; potency means the concentration at half of the fitted maximal effect.

This test has as its system PA-1. Kind of test: Primary qHTS to identify gynecologic anti-cancer compounds using libraries of approved drugs and bioactive compounds (AID 1345084). Further: nearly all actives have a fitted effect of over 55% in size. The conditions noted are these: Gynecologic cancer cell panel viability, ATPlite luminescence, 48 h; series mostly up to 57.5 µM; activity change, negative = cytotoxicity: at the top concentration. Put shortly:
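ATP-based viability (ATPlite), 1,000 cells/well, 16 h pre-incubation, 48 h compound at 37 C, 5% CO2, 15 min RT before read.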
For orientation: qHTS replaces the single test concentration by a dilution series.
Regarding `Cn1ncc(Cl)c1-c1cc(C(=O)N[C@H](CN)Cc2cccc(F)c2)sc1Cl`, the Potency was 25.1 µM (active).
In the case of `Cc1c[nH]c2ncnc(N3CCC(CN)(C(=O)Nc4cccc(OC(=O)N(C)C)c4)CC3)c12`, the “activity change, negative = cytotoxicity” value was -29.5% (inactive).
Still for that read-out and setting: under `CC1(C)CC[C@]23CO[C@@]4(CCC5[C@@]6(C)CC[C@H](O[C@@H]7OC[C@H](O[C@@H]8O[C@H](CO)[C@@H](O)[C@H](O)[C@H]8O[C@@H]8OC[C@@H](O)[C@H](O)[C@H]8O)[C@H](O)[C@H]7O[C@@H]7O[C@H](CO)[C@@H](O)[C@H](O)[C@H]7O)[C@@](C)(CO)C6CC[C@@]5(C)[C@]4(C)C[C@H]2O)[C@@H]3C1` (some centres undefined) stands -25.5% [at 11.6 µM] (inactive); under `O=C(Nc1ncc([N+](=O)[O-])s1)c1ccccc1O`, -1.1% (inactive); under `Cc1ccc(N2CCN(S(=O)(=O)N3CCCCC3)CC2)c(C)c1`, 0.485% (inactive).
On the same count and under the same terms, under `Cc1cc(F)c(C(=O)Nc2cccc(-c3nncn3C(C)C)n2)cc1-n1cnc(C2CC2)c1` stands -4.98% [at 25.3 µM] (inactive).
`COc1cc(-n2cnc3cc(-c4ccc(Cl)cc4)sc3c2=O)ccc1OCCN1CCCC1`: the Potency was 22.4 µM (active).
Still for that read-out and setting: with `C/C1=C\CCC2=CC(OC2=O)C(C)(C)/C=C/C1=O` (centres undefined) the figure was 31.6 µM (active).
As to `N#CC(CCCN1CCC(O)(c2ccc(Cl)cc2)CC1)(c1ccccc1)c1ccccc1`, the “activity change, negative = cytotoxicity” value is -0.424% (inactive).
In the case of `CCCc1cc(C)[nH]c(=O)c1CNC(=O)c1cc(-c2ccnc(N3CCN(C)CC3)c2)cc2c1cnn2C(C)C`, the Potency is 25.1 µM (active).
`C=C1C(=O)OC2C1CCC1(C)C(O)CC=C(C)C21` (centres undefined): the “activity change, negative = cytotoxicity” value was -27.8% (inactive).
Regarding `C=C1C(=O)OC2/C=C(\COC(C)=O)CC/C=C(\C=O)CC(OC(=O)C(C)CC)C12` (centres undefined), the Potency is 11.2 µM (active).
For the compound `C=CCc1ccc(OC(C)Cc2ccc(OC)c(OC)c2)c(OC)c1` (centres undefined), the “activity change, negative = cytotoxicity” value is 18.7% [at 38.5 µM] (inactive).
Take `CCN1CCN(Cc2ccc(NC(=O)c3ccc(C)c(Oc4ncnc5[nH]c(C)cc45)c3)cc2C(F)(F)F)CC1`: the Potency is 31.6 µM (active).
As to `Cc1nc(Nc2cnn(C3CCNCC3)c2)nc2c1N(C)C(=O)c1cc3ccccc3cc1N2C`, the “activity change, negative = cytotoxicity” value was -18% (inactive).
As for `C=CS(=O)(=O)NC1CCN(C(=O)CNc2cc(I)c(Cl)cc2OC)CC1`, the Potency is 10 µM (active).
For the compound `COc1cc2c(NC3CCN(C(C)C)CC3)nc(N3CCC(F)(F)CC3)nc2cc1OCCCN1CCCC1`, the Potency was 22.4 µM (active).
With `CCOc1ccc(S(=O)(=O)N2CCCCCC2)c2ccccc12`, the “activity change, negative = cytotoxicity” value is 1.27% (inactive).
Regarding `CC(=O)OC1[C@H]2[C@@H](C[C@@H](C)[C@@H]3C=CC(=O)[C@@]13C)OC(=O)[C@@H]2C` (some centres undefined), the Potency was 35.5 µM (active).
